From PubChem BioAssay
MEKK2 WT-MEK5 = modulators of MEK5 binding to wildtype MEKK2, primary screen, biochemical, multiplex bead flow cytometry, Alexa488-MEK5. Mitogen-activated protein kinase kinase kinase 2 (Homo sapiens), Q9Y2U5. Alexa488-MEK5 binding to MEKK2 WT; actives lie on both sides. binding response (% of control), % at 10 µM. actives 1.1% (n = 290,000). AID 1531, 2009; in the data active means binding response below about 67% or above about 130%
MEKK3 PB1 HTS = modulators of MEKK3-MEK5 PB1 binding, primary screen, biochemical, wildtype MEKK3, multiplex bead flow cytometry, Alexa488-MEK5 | binding response (% of control), % at 10 µM | actives 1.4% (n = 290,000) | AID 1529, 2009 | Mitogen-activated protein kinase kinase kinase 3 (Homo sapiens), Q99759 | bead-based flow cytometry, Alexa488-MEK5 binding to MEKK3; actives lie on both sides; 0 = blocked by unlabeled MEK5, 100 = vehicle;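 active means binding response more than 3 SD above or below the average of its plate-row segment, actives on both sides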;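 further: Alexa488 bead fluorescence after subtracting the streptavidin-only scavenger bead signal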
MEKK2 mut-MEK5 = MEK5 binding signal on mutant MEKK2 PB1, primary screen, biochemical, multiplex bead flow cytometry, Alexa488-MEK5 | percent response, % at 10 µM | Alexa488-MEK5 binding to MEKK2 mutant | AID 1530, 2009 | actives 0.35% (n = 290,000); in the data active means percent response above about 24%, passing the limit was not always enough
CHT PAM = CHT positive allosteric modulators, primary screen, cell-based, membrane potential dye, choline EC20. actives 0.49% (n = 310,000). B-score at 10 µM. CHT-expressing cells; stronger effect = higher value; LV-AA mutant CHT in HEK293 cells. AID 488977, 2010;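 active means initial fluorescence not abnormally high and integrated response B-score, plate-corrected, over 3 SD above library mean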
Target sequence (Q9GZV3 whole entry, looked up): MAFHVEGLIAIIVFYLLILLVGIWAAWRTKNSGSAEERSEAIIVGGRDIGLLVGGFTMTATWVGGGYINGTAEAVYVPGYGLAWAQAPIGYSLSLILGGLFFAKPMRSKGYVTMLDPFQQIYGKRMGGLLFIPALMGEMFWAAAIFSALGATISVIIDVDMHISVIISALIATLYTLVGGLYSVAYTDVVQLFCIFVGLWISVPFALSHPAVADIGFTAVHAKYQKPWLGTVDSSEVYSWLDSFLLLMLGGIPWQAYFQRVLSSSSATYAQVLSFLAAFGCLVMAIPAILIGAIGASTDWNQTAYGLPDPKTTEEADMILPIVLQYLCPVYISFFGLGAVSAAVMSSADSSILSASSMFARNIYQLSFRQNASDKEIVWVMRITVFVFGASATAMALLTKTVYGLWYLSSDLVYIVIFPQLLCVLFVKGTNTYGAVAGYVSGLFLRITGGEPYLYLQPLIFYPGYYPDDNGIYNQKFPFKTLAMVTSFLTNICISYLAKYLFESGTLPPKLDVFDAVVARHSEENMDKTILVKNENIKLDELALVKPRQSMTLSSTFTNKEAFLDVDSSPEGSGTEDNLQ
CHT block = inhibitors of human choline transporter CHT; AID 488975, 2010; CHT-expressing cells, membrane potential dye, choline response; stronger effect = lower value; High affinity choline transporter 1 (Homo sapiens), Q9GZV3; actives 0.86% (n = 310,000); B-score at 10 µM;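 active means B-score over 3 SD under the library average, and starting fluorescence ratio not unusually high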;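 further: choline stimulus applied at its EC90 after an EC20 pre-addition; B-score computed on integrated fluorescence ratio after choline addition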
Mot1-301 SUMO = yeast Mot1-301 growth rescue at high temperature, primary screen, SUMOylation pathway inhibitor project, S. cerevisiae, ATP luminescence, 38.5C. growth rescue, % at 18.8 µM. actives 1% (n = 320,000). S. cerevisiae Mot1-301 growth rescue; percent above DMSO median, 100 means doubled;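 active means every valid replicate shows activation above 250% relative to neutral control wells; inactive means the rest, any valid replicate at or below 250%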
Yeast Mot1 SUMO = growth restoration of Mot1-301 yeast on galactose, dose response, SUMO pathway inhibitor project, whole organism, S. cerevisiae, ATP luminescence, cherry-picked samples. shares compounds with Mot1-301 SUMO. S. cerevisiae Mot1-301 galactose growth, 24 h; -100 = growth of slx-deleted rescue strain. 2,300 tested, under 10 active. AID 493004, 2010. growth activity, percent, % at 42 µM;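 active means Signal drops as the depositor expects, and the fitted half-maximal dose is no more than ten times the top valid tested dose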;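 further: more negative values mean stronger growth rescue toward the control strain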
Large screens that a line does not name were inactive (follow-up assays come after a bar, where shown). The list is not random: actives were taken first. Their share in the collection is about 4.1%.

O=[N+]([O-])c1ccc(N/N=C/c2cccc(O)c2)cc1	Mot1-301 SUMO 484 | Yeast Mot1 SUMO inactive
O=C1CCC(/C=C/c2ccccc2)=NN1Cc1ccc(Cl)c(Cl)c1	Mot1-301 SUMO 659 | Yeast Mot1 SUMO inactive
COc1ccc(NC(=O)COc2ccccc2)cc1NC(=O)c1ccco1	none
C=CCNc1nnc(SC2CC(=O)N(c3ccc(OCCC)cc3)C2=O)s1 (stereo not drawn)	Mot1-301 SUMO active | Yeast Mot1 SUMO inactive
C=CC[C@H](CC(=O)NCCO)C(=O)N[C@H](COC(=O)[C@H](CC=C)CC(=O)OC(C)(C)C)c1ccccc1	none (no result: MEKK2 WT-MEK5, MEKK3 PB1 HTS, MEKK2 mut-MEK5, CHT PAM, CHT block)
CCOC(=O)CSc1nc2ccccc2c(=O)n1CC(C)C	Mot1-301 SUMO 573 | Yeast Mot1 SUMO inactive
CS(=O)(=O)N(CCc1ccccc1)CC(=O)NCc1cccnc1	Mot1-301 SUMO 854 | Yeast Mot1 SUMO inactive
NS(=O)(=O)c1ccc(CCNC(=O)c2ccc([N+](=O)[O-])s2)cc1	Mot1-301 SUMO 389 | Yeast Mot1 SUMO inactive
COC(=O)c1ccc(N2C(=O)CC(NCc3ccccc3)C2=O)cc1 (stereo not drawn)	Mot1-301 SUMO active | Yeast Mot1 SUMO inactive
O=C(NCC1CCCO1)c1cnn2c1NC(c1ccccc1)CC2C(F)(F)F (stereo not drawn)	none
O=c1[nH]cnc2cc(Cl)ccc12	Mot1-301 SUMO active (no result: MEKK2 WT-MEK5, MEKK3 PB1 HTS, MEKK2 mut-MEK5) | Yeast Mot1 SUMO inactive
CCc1nc(SCC(=O)NNC(=O)C(C)C)c2ccccc2n1	none
CCC(C)[C@H](NC(=O)Nc1ccc(S(N)(=O)=O)cc1)C(=O)OC (stereo partly drawn)	Mot1-301 SUMO 743 | Yeast Mot1 SUMO inactive
COC(=O)c1ccc(CSc2nc3ccccc3c(=O)n2CC(C)C)o1	Mot1-301 SUMO 839 | Yeast Mot1 SUMO inactive
Cc1csc(CNc2ncnc3ccc(-c4ccccc4Cl)cc23)c1	Mot1-301 SUMO active (no result: MEKK2 WT-MEK5, MEKK3 PB1 HTS, MEKK2 mut-MEK5, CHT PAM, CHT block) | Yeast Mot1 SUMO inactive
CC(C)Oc1ccccc1C1(c2ccccc2)NC(=O)NC1=O (stereo not drawn)	none
O=C(Nc1ccsc1C(=O)O)c1cccc(C(F)(F)F)c1	Mot1-301 SUMO 968 | Yeast Mot1 SUMO inactive
CCOC(=O)c1ccccc1NC(=O)C1CC(=O)N(C2CCCCC2)C1 (stereo not drawn)	Mot1-301 SUMO 385 | Yeast Mot1 SUMO inactive
COc1ccc(N2C(=O)CSC(c3ccccc3)C2=O)cc1 (stereo not drawn)	none
COc1ccc(C(=O)OCC(=O)c2ccccc2)cc1S(=O)(=O)N1CCOCC1	Mot1-301 SUMO active | Yeast Mot1 SUMO inactive
COc1ccc(-c2nn(-c3ccccc3)cc2CO)cc1	none
O=C(NCc1cccnc1)C1CCN(S(=O)(=O)c2cccnc2)CC1	Mot1-301 SUMO active | Yeast Mot1 SUMO inactive
N/C(Cn1cncn1)=N\NC(=O)c1ccc(Cl)cc1Cl	Mot1-301 SUMO 778 | Yeast Mot1 SUMO inactive
Cc1ccc(/C=C/C(=O)c2ccccc2)cc1	none
N#Cc1ccc(C23CC4(C2)[C@H](CN(Cc2ccc(C(F)(F)F)cc2)[C@@H]4c2ccccc2)C3c2ccc(C(F)(F)F)cc2)cc1 (stereo partly drawn)	Mot1-301 SUMO 427 | Yeast Mot1 SUMO inactive
CC(=O)c1c(C)[nH]c(C(=O)Nc2ccc(C)cc2Br)c1C	none
Cc1cc(C(F)F)n2ncc(C(=O)NCCc3ccc(Cl)cc3)c2n1	Mot1-301 SUMO 540 | Yeast Mot1 SUMO inactive
O=C(CCn1cnnn1)Nc1ccc(Cl)cc1Cl	Mot1-301 SUMO 721 | Yeast Mot1 SUMO inactive
CCCc1ccc(S(=O)(=O)NCCc2ccncc2)cc1	Mot1-301 SUMO 541 | Yeast Mot1 SUMO inactive
C#CCN(CC=C)C(=O)c1ccc2nc(C3CCCCC3)oc2c1	none
CCOC(=O)Nc1sc(=S)n(C)c1C	Mot1-301 SUMO 509 | Yeast Mot1 SUMO inactive
CC1CC(C)(C)NC(=S)N1CCC(=O)NCc1ccc(F)cc1 (stereo not drawn)	none
CC(=O)Cc1nsc(Nc2cccc(C)c2)n1	Mot1-301 SUMO 901 | Yeast Mot1 SUMO inactive
CCN(Cc1ccccc1)C(=O)c1[nH]c2ccc(OC)cc2c1C	none (no result: CHT PAM, CHT block, Mot1-301 SUMO)
O=C1CN(C(=O)COC(=O)c2cccc(S(=O)(=O)NCc3ccccc3)c2)c2ccccc2N1	Mot1-301 SUMO 554 | Yeast Mot1 SUMO inactive
c1ccc(-c2csc(NC3CCCCC3)n2)cc1	Mot1-301 SUMO 923 | Yeast Mot1 SUMO inactive
O=C(NCc1cccnc1)Nc1ccccc1	Mot1-301 SUMO 564 | Yeast Mot1 SUMO inactive
COc1ccc(C2=NOC(Cn3nc(C(=O)NCc4cccs4)cc3-c3ccccc3)C2)cc1 (stereo not drawn)	Mot1-301 SUMO 692 (no result: MEKK2 WT-MEK5, MEKK3 PB1 HTS, MEKK2 mut-MEK5) | Yeast Mot1 SUMO inactive
COCCN=C1Sc2nc3cc4c(cc3cc2CN1CC1CCCO1)OCO4 (stereo not drawn)	none
O=C(COC(=O)Cc1ccsc1)NCc1ccccc1	none
Cc1noc(C)c1S(=O)(=O)Nc1ccccc1Cl	none
c1ccc(Nc2nc(N3CCCCC3)nc(N3CCCCC3)n2)cc1	none
Cc1ccc(OCCNC(=O)CCNS(=O)(=O)c2ccc3ccccc3c2)cc1	none (no result: MEKK2 WT-MEK5, MEKK3 PB1 HTS, MEKK2 mut-MEK5, CHT PAM, CHT block)
CCCCn1c(SCC(=O)Nc2cc(C)on2)nnc1-c1ccco1	Mot1-301 SUMO 527 | Yeast Mot1 SUMO inactive
COc1cc(/C=C2/C(=N)N3C(=NC2=O)SN=C3S(C)(=O)=O)ccc1OS(=O)(=O)c1ccc(C)cc1	none
CC(=O)Nc1ccc(N=Cc2c(O)c3ccccc3oc2=O)cc1	none
Cc1c(=O)n(OCc2ccccn2)c2ccccc2[n+]1[O-]	Mot1-301 SUMO 946 | Yeast Mot1 SUMO inactive
O=C(Nc1cccc2ncccc12)c1cccc(F)c1	none
C=CCNc1cc(C)oc(=O)c1C(=O)CCC	none
Cc1cccc(C)c1NC(=O)C(c1cccs1)N(Cc1ccco1)C(=O)Cn1nnc2ccccc21 (stereo not drawn)	none
O=C(COc1ccc(Cl)cc1)NNC(=O)C(=O)NC1CCCCC1	none
O=C(Nc1cccc(C(=O)Nc2ccc(F)cc2F)c1)c1ccccc1	Mot1-301 SUMO active | Yeast Mot1 SUMO inactive
